Test results as given in ChEMBL document CHEMBL4513151, “CO-ADD screening of Institut Català d'Investigació Química (Spain) compounds”.
Where “and” joins values, the source holds several entries; their conditions need not be identical. Identical values can stand only once. Measured potencies and affinities stand elsewhere.

Tests used:
Klebsiella pneumoniae = details: Concentration 32 ug.mL-1; ASSAY_TEST Inhibition of Bacterial Growth; detection method Absorption (OD600); MEDIA CAMHB; plate type 384well; NBS; CORNING #3640; time 18 hr, 32 ug/mL
Cryptococcus neoformans = details: Concentration 32 ug.mL-1; ASSAY_TEST Inhibition of Fungal Growth; detection method Resazurin; Absorption (OD600-OD570); plate type 384well; NBS; CORNING #3640; 32 ug/mL

| SMILES | Inhibition (Klebsiella pneumoniae) | Inhibition (Cryptococcus neoformans) |
| --- | --- | --- |
| C[C@]12CC[C@@](c3ccc(C(F)(F)F)cc3)(O1)[C@H]1C=C[C@H](OC(=O)c3ccccc3)[C@H]12 | 10.18% and 19.4% | – |
| C[C@]12CC[C@@](C3CC3)(O1)[C@H]1C=C[C@H](OC(=O)c3ccccc3)[C@H]12 | 19.23% and 15.4% | – |
| C[C@]12CC[C@@](c3ccccc3)(O1)[C@H]1C=C[C@H](OC(=O)c3ccccc3)[C@H]12 | – | -55.26% and -63.64% |
